Assay outcomes: PubChem, National Center for Advancing Translational Sciences (NCATS)
Tau fluor cs: counter-screen for tau fibril formation inhibitors; tau K18 P301L Alexa594 fluorescence, heparin fibrillization; Potency, µM (titrated, usually from 57.7 µM), for inactives: at the top dose activity change, negative = decrease; 280,000 tested, 0.93% active; also: potency is read from the fitted curve at half-maximal effect; nearly all actives have a fitted effect of over 55% in size
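Human K18 P301L tau (15 uM unlabeled plus 0.24 uM Alexa 594-labeled, final) in 100 mM sodium acetate pH 7 was mixed with compound and 20 uM heparin and incubated 6 hr at 37 C.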
Tau fibril FP: blocks human tau fibril formation measured by polarization; K18 P301L tau heparin fibrillization, Alexa594 FP, 6 h; Potency, µM (titrated, usually from 57.7 µM), inactives show top-dose activity, negative = inhibition, hits mostly inhibitors; 280,000 tested, 0.39% active; also: potency is read from the fitted curve at half-maximal effect; nearly all actives have a fitted effect of over 55% in size
Target sequence (P10636 561-689 P618L limits assumed): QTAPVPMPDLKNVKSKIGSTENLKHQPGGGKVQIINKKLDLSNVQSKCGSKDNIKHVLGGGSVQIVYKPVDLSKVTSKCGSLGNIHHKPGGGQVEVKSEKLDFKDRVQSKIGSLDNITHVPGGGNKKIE
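Human K18 P301L fragment (15 uM unlabeled plus 0.24 uM Alexa 594-labeled) in 100 mM sodium acetate pH 7 with compound, aggregation induced by 20 uM heparin for 6 hr at 37 C. ThT (30 uM) added for 1 hr, then Alexa 594 FP read.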
Sfp PPTase inh: Sfp phosphopantetheinyl transferase inhibition; Potency, µM, without a hit: largest response in the series, negative = inhibition, actives largely listed as inhibitors; 310,000 tested, 3.5% active; AID 1490; Biochemical Sfp PPTase activity, qHTS;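 also: the enzyme is Sfp with the accession as filed and its product quenches rhodamine fluorescence; potency is read from the fitted curve at half-maximal effect; 0% = enzyme reaction without inhibitor and -100% = no enzyme wells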
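Buffer: 50 mM Hepes-Na pH 7.6, 10 mM MgCl2, 0.01% Nonidet P-40, 0.01% BSA. Enzyme 15 nM, pre-exposed to compound 15 min; substrates then added and fluorescence change tracked over 30 min.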
Tau ThT inhib: blocks human tau fibril formation measured by thioflavin T; P10636; recombinant tau K18 P301L, heparin-induced fibrillization, ThT fluorescence; Potency, µM (highest dose often 57.4 µM), for the others: top-dose activity, negative = inhibition, usual class: inhibitors; 270,000 tested, 2.1% active; also: potency is read from the fitted curve at half-maximal effect; nearly all actives have a fitted effect of over 55% in size
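ThT emission at 510 nm, taken 1 hr after adding 30 uM dye, quantifies aggregates formed when 20 uM heparin acts on human tau K18 P301L for 6 hr at 37 C.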
FBPA coupling cs: inhibits coupling enzyme system, counter-screen for aldolase hits | coupling enzyme system counterscreen, AmpLite Red fluorescence | activity change, negative = inhibition, % at 58.2 µM, hits read low | 290,000 tested, 0.67% active; in the data active = activity change below about -30%
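First, compound is pin-transferred into glyceraldehyde-3-phosphate coupling-enzyme reagent at 57.5 uM final and held 10 min at RT. Next, substrate, coupling system and AmpLite Red are added. After 20 min RT, fluorescence (525/598 nm) is read.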
G9a inh: G9a (human) methyltransferase inhibition; Q96KQ7; G9a H3K9 monomethylation, AlphaScreen, 2 h; Potency, µM (titrated, usually from 102 µM), for inactives: at the top dose activity, negative = inhibition, usual class: inhibitors; 350,000 tested, 8.8% active; AID 504332; also: potency is read from the fitted curve at half-maximal effect; nearly all actives have a fitted effect of over 75% in size
Target sequence (Q96KQ7 913-1193 limits assumed): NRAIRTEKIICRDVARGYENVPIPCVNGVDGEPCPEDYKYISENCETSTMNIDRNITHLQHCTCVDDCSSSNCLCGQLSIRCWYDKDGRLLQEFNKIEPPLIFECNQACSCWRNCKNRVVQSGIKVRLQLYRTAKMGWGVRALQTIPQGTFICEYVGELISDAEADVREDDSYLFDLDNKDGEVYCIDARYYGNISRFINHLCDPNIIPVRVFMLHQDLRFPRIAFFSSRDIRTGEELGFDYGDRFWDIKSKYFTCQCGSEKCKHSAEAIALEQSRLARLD
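AlphaScreen detection with an anti-monomethyl H3K9 antibody quantified product after a 2 h room-temperature reaction containing 500 nM biotinylated H3K9 peptide, 20 µM SAM and 20 nM enzyme, which had been preincubated 15 min with compound.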
Starred values were filed as active, the others as inactive; ? = inconclusive; . = no result given; [ ] = remark or other dose. Rows were chosen to be rich in hits. Some 11% of all compounds tested hit in one or more screens of this group. Unless noted, calls follow the shape of the dose curve; as a rule, active = well fitted curve in the direction sought with a large enough effect; inconclusive = small, poorly fitted or top-dose-only effect, or another doubt; inactive = no such curve, though single readings can be large; an effect the other way counts as inactive or inconclusive. Unless noted, % is scaled to controls: 0 for no effect and ±100 for the full control effect.

SMILES	Tau fluor cs	Tau fibril FP	Sfp PPTase inh	Tau ThT inhib	FBPA coupling cs	G9a inh
CCOC(=O)C1(C)C=C(Nc2cccc(C(=O)O)c2)C(=O)N1c1cccc(C(=O)O)c1 (centres undefined)	5.2%	7.9%	.	-1.8%	.	16.3%[59 µM]
COc1ccc(NC(=O)CNS(=O)(=O)c2ccc(Cl)cc2)cc1	-3.2%	-1.9%	-9.2%	-1.5%	2.4	?
O=C(COC(=O)C1CCN(c2ccc(C(F)(F)F)cn2)CC1)Nc1ncc(Cl)cc1Cl	.	.	.	.	.	-8.7%[12.7 µM]
Cc1ccc(C)c(N2CCN(C(=O)C(C)n3nc(C)c4sc5ccccc5c4c3=O)CC2)c1 (centres undefined)	-2.6%	-2.8%	.	-0.1%	.	-27.1%[59 µM]
O=C(c1ccco1)[C@@H]1[C@@H]2C(=O)N(c3ccc(Br)cc3)C(=O)[C@@H]2C2c3ccccc3C=CN21 (some centres undefined)	-29.2%	-17.9%	-26.0%	20µM*	-39.8*	-1.7%[2.33 µM]
Cc1csc(=O)n1CCC(=O)OCC(=O)Nc1cc([N+](=O)[O-])ccc1Cl	.	.	.	.	.	-27.6%
CC(C)=CCC1=C(OCC(=O)O)C(=O)c2ccccc2C1=O	?	-11.2%	?	?	-45.3*	?
CCCS(=O)(=O)c1c(S(=O)(=O)CCC)c2cc(C(C)(C)C)ccn2c1C(=O)c1ccc(C)cc1	-8.5%	-2.2%	.	-7.2%	.	?
CC1CCC2(CC1)NC(=O)N(CC(=O)Nc1sc3c(c1C(N)=O)CCC3)C2=O (centres undefined)	-8.5%	-1.8%	?	?	0.7	50.1µM*
COc1ccc(NC(=O)CSc2nc3ccccc3n2CC(=O)Nc2cccc(C)c2C)cc1	-15.0%	-13.2%	.	-11.1%	.	7.3%[12.7 µM]
CC1CCN(c2ccc(NC(=O)Cn3c(=O)oc4ccccc43)cc2)CC1	.	.	5.4%	.	.	-0.6%
Cc1ccc(NC(=S)N/N=C2\CCCCC2C)cc1 (centres undefined)	-21.4%	3.3%	-20.3%	?	2.1	3.55µM*
COc1cc(Cl)ccc1OCc1cc(C(=O)N(C)CCc2cnn(C)c2)no1	.	.	10.2%	.	0.3	60.5%[59 µM]
OC(COC(c1ccc(Cl)cc1)c1ccc(Cl)cc1)CN1CCCC1 (centres undefined)	-10.4%	-14.0%	3.9%	-7.4%	1.3	3.2%[59 µM]
Cc1cccc(C)c1NC(=O)CN1C(=O)c2cccc3cccc1c23	-8.5%	2.6%	.	-11.9%	.	3.1%[59 µM]
CSc1ccc(CCNC(=O)c2ccc3c(Cl)c4c(nc3c2)CCCC4)cc1	-13.0%	-8.0%	.	?	.	-4.9%[59 µM]
CCN(CC)S(=O)(=O)c1ccc2c(c1)N(CC(=O)Nc1ccc(F)cc1F)C(=O)C1CCCN21 (centres undefined)	-14.2%	4.1%	.	-3.1%	.	-4.0%[59 µM]
C=CCNc1nc(-c2ccc(O)c(C(N)=O)c2)cs1	?	2.6%	-12.6%	?	-1.3	?
O=S(=O)(Cc1ccccc1)N=Nc1c(O)[nH]c2ccc(Br)cc12	-8.0%	-15.1%	-7.7%	?	-16.9	3.55µM*
Fc1ccc(NCc2ccccc2-c2nnc(-c3ccccc3Cl)o2)cc1Cl	?	-4.6%	.	-12.0%	.	8.8%[59 µM]
CC(C)C1C(=O)Nc2ccc(S(=O)(=O)NCc3ccc(Cl)cc3)cc21 (centres undefined)	-20.0%	-4.8%	.	-2.9%	.	-5.4%[59 µM]
COc1cc2c(cc1OC)C(c1ccc(-c3ccc(Cl)cc3Cl)o1)=NCC2	-11.4%	3.2%	28.2µM*	?	0.4	?
COc1ccc(-c2cc(C(=O)Nc3cc(C)n(Cc4ccc(Cl)cc4)n3)no2)cc1OC	-16.7%	-14.5%	70.8µM*	2.0%	2.0	-31.3%[59 µM]
CCS(=O)(=O)c1ncc(Cl)c(C(=O)Nc2ccc(S(=O)(=O)N3CCCC(C)C3)cc2)n1 (centres undefined)	.	.	?	.	-2.6	79.4µM*
Cc1ccc(C(C)C)c(OCCN(C)C)c1	0.9%	-2.2%	?	-2.1%	-4.7	3.55µM*
SMILES	Tau fluor cs	Tau fibril FP	Sfp PPTase inh	Tau ThT inhib	FBPA coupling cs	G9a inh
Cc1ccc(NC(=O)c2cccc(S(=O)(=O)N3CCc4ccccc4C3)c2)nc1	.	.	.	.	.	3.0%[0.501 µM]
CCOCC(O)CNc1ccccc1 (centres undefined)	-8.1%	1.2%	-0.9%	-9.1%	-0.5	-6.8%[59 µM]
CN(C)c1ccc(C(=S)N2CCN(c3ccc([N+](=O)[O-])cc3)CC2)cc1	-8.8%	3.2%	3.55µM*	-7.2%	-30.0*	2.24µM*
Cc1ccc2c(c1)NC(=O)C(CC(=O)NCCCN1CCN(c3cc(Cl)ccc3C)CC1)O2 (centres undefined)	-18.8%	12.1%	?	?	3.4	44.7µM*
CN1CCN(CC(=O)c2cc(C(C)(C)C)c(O)c(C(C)(C)C)c2)CC1	.	.	5.4%	.	-4.1	31.6µM*
COc1ccc(N2C(=O)CC(Sc3nnnn3-c3ccc(F)cc3)C2=O)cc1 (centres undefined)	-14.1%	-5.5%	15.8µM*	?	4.2	?
CCOc1ccc2c(c1)C(C)=CC(C)(C)N2C(=O)Nc1ccccc1	?	?	?	28.2µM*	-27.0	50.1µM*
CCOc1ccc(N2C(=O)CS(=O)(=O)C23C(=O)N(Cc2cccc(Cl)c2)c2ccccc23)cc1 (centres undefined)	-17.2%	?	.	-11.4%	.	-40.2%[59 µM]
CC1(C)CC(=O)C(CC2=C(O)CC(C)(C)CC2=O)C(=O)C1	-22.2%	28.2µM*	?	14.1µM*	-2.3	?
O=C(Oc1ccc(C(=S)N2CCOCC2)cc1)c1ccccc1	-7.2%	-3.0%	12.9%	-3.6%	-0.1	-34.7%
Cc1[nH]c2ccccc2c1C(c1ccncc1)N1CCC(C)CC1 (centres undefined)	-27.3%	3.5%	-4.2%	?	-6.4	28.2µM*
C=C(C)Cn1c(SCC(=O)Nc2cccc(Cl)c2)nc2sc3c(c2c1=O)CCCC3	-22.4%	-10.8%	.	-14.0%	.	-3.0%[59 µM]
CCOc1ccc(S(=O)(=O)n2nc(C)c(S(=O)(=O)N3CCCCCC3)c2C)cc1	11.9%	-7.5%	.	7.4%	.	-4.7%[59 µM]
N#CC1=C(N)SC(N)=C(C#N)C1CCC1CCCCC1	?	-7.5%	?	?	2.6	?
CC1CCC(NC(=O)C2CCC(CNc3c(N4CCCCC4)c(=O)c3=O)CC2)CC1 (centres undefined)	3.3%	9.7%	17.1%	4.1%	0.5	-8.1%[59 µM]
COc1ccc(N2CCN(C(=O)c3ccc4c(c3)[nH]c(=S)n3c5ccccc5nc43)CC2)cc1	-13.0%	5.4%	15.6%	-17.0%	-0.7	12.6µM*
COc1ccc(NS(=O)(=O)c2cc(N)ccc2N2CCOCC2)cc1	.	.	-18.2%	.	0.7	15.8µM*
S=C1NCN(Cc2ccccc2)CN1	-5.6%	-4.3%	7.7%	-4.9%	1.1	?
O=c1[nH]c2c(c(=O)[nH]1)CCC2	2.2%	?	-2.3%	-1.8%	4.5	19.2%
CC(C)=NNc1cc([N+](=O)[O-])cc2c1C(=O)N(C)S2=O (centres undefined)	1.5%	-15.6%	15.8µM*	?	-1.5	44.7µM*
